HT1080 IDH1KD tx = qHTS for induction of synthetic lethality in tumor cells producing 2HG: qHTS for the HT-1080-IDH1KD cell line; HT-1080 IDH1 knockdown viability, ATP luminescence, 48 h; Potency, µM (titrated, usually from 46.1 µM), actives largely listed as cytotoxic; hit rate 2% among 360,000; AID 686971, 2013
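HT-1080-IDH1KD cells (IDH1 knocked down), 750/well in RPMI with 5% FBS, treated with compound 48 h at 37 degrees C. Viability by CellTiter-Glo luminescence, normalised to DMSO and no-cell wells; concentration-response curves classed.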
12-LOX inh = Primary qHTS assay for inhibitors of human arachidonate 12S-lipoxygenase (ALOX12): Round 2. Polyunsaturated fatty acid lipoxygenase ALOX12 (Homo sapiens), P18054. purified 12hLO, xylenol orange hydroperoxide absorbance. hit rate 1.1% among 580,000. AID 1671190, 2021. Potency, µM (doses to about 108 µM), most hits filed as inhibitors
Target sequence (P18054 whole entry, looked up): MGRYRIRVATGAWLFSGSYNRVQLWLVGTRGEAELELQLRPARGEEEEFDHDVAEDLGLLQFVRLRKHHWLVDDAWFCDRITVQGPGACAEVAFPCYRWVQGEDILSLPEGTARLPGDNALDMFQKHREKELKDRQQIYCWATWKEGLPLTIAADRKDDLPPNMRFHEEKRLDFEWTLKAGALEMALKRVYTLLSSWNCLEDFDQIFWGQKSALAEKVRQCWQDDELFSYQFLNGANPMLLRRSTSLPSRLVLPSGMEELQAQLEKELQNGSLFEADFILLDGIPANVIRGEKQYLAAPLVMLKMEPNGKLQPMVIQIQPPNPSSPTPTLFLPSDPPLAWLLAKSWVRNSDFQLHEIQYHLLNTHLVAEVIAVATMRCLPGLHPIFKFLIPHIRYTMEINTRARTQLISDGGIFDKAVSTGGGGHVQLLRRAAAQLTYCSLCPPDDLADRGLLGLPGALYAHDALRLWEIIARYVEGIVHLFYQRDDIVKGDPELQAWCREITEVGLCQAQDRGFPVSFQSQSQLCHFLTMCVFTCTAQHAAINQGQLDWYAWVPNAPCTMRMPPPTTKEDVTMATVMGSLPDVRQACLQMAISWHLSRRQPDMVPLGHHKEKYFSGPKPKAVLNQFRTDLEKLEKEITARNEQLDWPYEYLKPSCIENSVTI
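Hydroperoxide product was detected by ferrous iron/xylenol orange as the 573 to 405 nm absorbance ratio. Arachidonic acid at 40 uM (final) was turned over for 30 min at room temperature by 150 nM human 12hLO, pH 7.0 Hepes buffer, after 15 min compound preincubation.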
DT40 TDP1 CPT = qHTS for Inhibitors of human tyrosyl-DNA phosphodiesterase 1 (TDP1): qHTS in cells in presence of CPT; Potency, µM (titrated, usually from 46.2 µM), hits mostly inhibitors; chicken DT40 Tdp1-/-;hTDP1 cells + 20 nM CPT, ATP luminescence, 48 h; AID 686979, 2013; hit rate 12% among 420,000; further: nearly all actives have a fitted effect of over 55% in size
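Cell growth measured by CellTiter-Glo luminescence after a minimum 48 h, 37 C compound exposure with 20 nM CPT in Tdp1-knockout DT40 cells stably expressing hTDP1, seeded 400/well; qHTS titration format.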
IL1B secr inh = qHTS for Inhibitors of Inflammasome Signaling: IL-1-beta AlphaLISA Primary Screen | hit rate 4.7% among 360,000 | AID 743279, 2014 | THP-1 LPS/ATP IL-1B secretion, AlphaLISA, 16 h; hits give low values | activity change, % at 57.5 µM; in the data active means activity change below about -50%; inconclusive means mostly about -30% to -49%
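Secreted IL-1B measured by AlphaLISA bead assay after 16 h compound exposure of THP-1 cells; compounds (final up to 57.5 uM) added 1 h before LPS (250 ng/mL) and ATP (1.25 mM) stimulation; lower signal means less secretion.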
TDP1 cell noCPT = qHTS for Inhibitors of human tyrosyl-DNA phosphodiesterase 1 (TDP1): qHTS in cells in absence of CPT. DT40 Tdp1-/- hTDP1 cells, no CPT, ATP luminescence, 48 h. Potency, µM (doses to about 46.2 µM), actives largely listed as inhibitors. hit rate 15% among 420,000. AID 686978, 2013; further: nearly all actives have a fitted effect of over 55% in size
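Compound effects on proliferation are scored in DT40 Tdp1-/-;hTDP1 cells in the absence of CPT. ATP levels (CellTiter-Glo luminescence) are recorded after a ≥48 hr, 37 °C incubation.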
HT1080NT lethal = qHTS for induction of synthetic lethality in tumor cells producing 2HG: qHTS for the HT-1080-NT fibrosarcoma cell line. HT-1080-NT fibrosarcoma viability, CellTiter-Glo ATP luminescence, 48 h. Potency, µM (doses to about 46.1 µM), actives largely listed as cytotoxic. hit rate 1.6% among 360,000. AID 686970, 2013;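 further: NT is the 2HG producing partner of a matched IDH1 knockdown line; nearly all actives have a fitted effect of over 55% in size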
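A 48-hour cytotoxicity screen used HT-1080-NT cells plated 2 hours before compound delivery. ATP-based CellTiter-Glo luminescence measured viability, normalized to DMSO and no-cell controls.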
Hits are given with their value; . = inactive; ? = inconclusive; / = no result shown. This is one part of a sample in which hits are shown more often than they occur. Unless noted, the call rests on the fitted dose curve; in most records, active means well fitted curve in the direction sought with a large enough effect; inconclusive means small, poorly fitted or top-dose-only effect, or another doubt; inactive means no such curve, though single readings can be large; an effect the other way counts as inactive or inconclusive.

SMILES | HT1080 IDH1KD tx | 12-LOX inh | DT40 TDP1 CPT | IL1B secr inh | TDP1 cell noCPT | HT1080NT lethal
COCCOC(=O)C1=C(C)NC(SCC(=O)NC(C)(C)C)=C(C#N)C1c1ccco1 (stereo not drawn) | . | . | 26µM | . | 23µM | .
Cc1nn(Cc2cccc(F)c2)c(C)c1NC(=O)c1ccc(COc2ccccc2Cl)cc1 | ? | ? | 14.6µM | . | ? | 2µM
O=C(NN=Cc1ccccc1Cl)c1ccccc1 | . | . | . | . | ? | .
CCC(=O)Nc1sc2c(c1C(=O)Nc1cccc(C)c1)CCCC2 | / | . | / | / | / | /
N#Cc1ccc(CN2CCN(C(=O)c3ccc(S(=O)(=O)NCc4ccco4)cc3)CC2)cc1 | . | . | 10µM | . | 2.6µM | .
Cc1ccc(-c2nn(-c3ccccc3)cc2C2SCC(=O)N2Cc2ccccc2)o1 (stereo not drawn) | . | 31.6µM | 13µM | -68.5 | 8.2µM | .
O=C(/C=C/c1ccc(F)cc1)NCC1Cc2cccc(-c3ncccn3)c2O1 (stereo not drawn) | / | . | ? | / | 18µM | /
COC(=O)c1cccc2c1NC(=O)C2=O | . | . | . | . | 21µM | .
CCN(CC)c1ncccc1CNC(=O)COC | / | . | / | / | / | /
COc1ccc(-c2oc3cc(OC(C)=O)cc(OC(C)=O)c3c(=O)c2OC)cc1 | ? | . | . | . | ? | ?
Cc1[nH]n(-c2ccccc2)c(=O)c1/C=C1/C=c2ccccc2=N1 | . | . | ? | . | 21µM | .
CCc1ccc(NC2CC(=O)N(CCc3ccc(OC)c(OC)c3)C2=O)cc1 (stereo not drawn) | . | . | ? | . | 23µM | .
Fc1ccc(CNc2ncncc2-c2nc(-c3ccccc3)no2)cc1 | / | . | / | / | / | /
COc1cc(NC(=O)CN2c3cccc4cccc(c34)S2(=O)=O)cc(OC)c1OC | ? | . | ? | . | 21µM | .
CCCCCn1c(CN2CCN(c3cc(Cl)ccc3C)CC2)nc2c1c(=O)[nH]c(=O)n2C | . | . | 14µM | ? | 13µM | .
Cc1cccc(N2CCN(c3nc4ccccc4c(=O)n3-c3ccc(Cl)cc3)CC2)c1C | / | . | . | / | ? | /
O=C(/C=C/c1ccccc1Cl)c1ccc(O)cc1 | ? | ? | 16.4µM | -95.2 | 14.6µM | .
CC(=O)Nc1ccc(/C(C)=N/NC(N)=S)cc1 | / | 28µM | / | / | / | /
O=C1NC(Cc2ccc(O)cc2)c2nc3ccc(Cl)cc3c(=O)n2-c2cc(Cl)ccc21 (stereo not drawn) | / | . | / | / | / | /
CC(C)(C)c1ccc(C(=O)NC(=S)Nc2ccc(N3CCOCC3)cc2)cc1 | . | ? | . | . | . | .
O=C(Nc1nc(C23CC4CC(CC(C4)C2)C3)cs1)c1cc(-c2ccncc2)nc2ccccc12 | / | . | / | / | / | /
CCOC(=O)c1ccccc1NC(=O)CN(c1ccccc1OC)S(=O)(=O)c1ccc(C)cc1 | / | . | ? | / | 12µM | /
CCOC(=O)c1scc(-c2ccccc2)c1S(=O)(=O)Nc1ccccc1OC | / | ? | 18µM | / | 21µM | /
CCC(=O)Nc1ccc2oc(-c3ccc(OC)c(Br)c3)nc2c1 | / | . | / | / | / | /
CC(=O)CC1c2cc(F)ccc2C=C(c2ccsc2)N1c1ccc(-c2ccc(C(N)=O)cc2)cc1 (stereo not drawn) | ? | ? | ? | . | ? | ?
CCOc1ccc(/C=C/C(=O)Nc2cccc3cccnc23)cc1OCC | / | . | / | / | / | /
Cc1cc(NC(=O)c2ccc3c(c2)N(C)C2CCCCCN2C3=O)ccc1Br (stereo not drawn) | / | . | / | / | / | /
CCOc1cc(/C=C(/C#N)C(=O)Nc2ccc(O)cc2)cc(Br)c1O | 2.3µM | . | 0.65µM | . | 0.92µM | 1.8µM
CN1CCN(C(=O)CCN2C(=O)/C(=C/c3ccccc3Cl)SC2=S)CC1 | ? | . | 16µM | -97 | 12µM | ?
CCCCCCn1c(SCCC(=O)O)nc2c1c(=O)[nH]c(=O)n2C | / | . | / | / | / | /

Compound activity as filed in PubChem BioAssay.
